# Screens from PubChem.
# Shown are actives, neighbours in structure and some others; about 19% of the full set was active somewhere.
# IL1B secr inh: blocks inflammasome-driven IL-1 beta release; THP-1 LPS/ATP IL-1B secretion, AlphaLISA, 16 h; active compounds read low; activity change, % at 57.5 µM; actives 4.7% (n = 360,000); AID 743279; in the data active = activity change below about -50%; inconclusive = mostly about -30% to -49%
#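 Secreted IL-1B measured by AlphaLISA bead assay after 16 h compound exposure of THP-1 cells; compounds (final up to 57.5 uM) added 1 h before LPS (250 ng/mL) and ATP (1.25 mM) stimulation; lower signal means less secretion.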
# DT40 TDP1 no CPT: qHTS for Inhibitors of human tyrosyl-DNA phosphodiesterase 1 (TDP1): qHTS in cells in absence of CPT; Potency, µM (top dose mostly 46.2 µM), for the others: at the highest dose activity change, negative = growth inhibition, usual class: inhibitors; AID 686978, 2013; actives 15% (n = 420,000); DT40 Tdp1-/- hTDP1 cells, no CPT, ATP luminescence, 48 h; also: potency is read from the fitted curve at half-maximal effect; nearly all actives have a fitted effect of over 55% in size
#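 No-CPT arm: Tdp1-/-;hTDP1 DT40 cells (400/well) plus compounds, incubated ≥48 hr at 37 °C. Readout CellTiter-Glo luminescence.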
# ELG1 DNA repair: blocks ELG1-dependent DNA repair in HEK293T cells | HEK293T ELG1-luciferase reporter, luminescence, 16 h; DNA damage induced by 5-fluorouridine | Potency, µM (highest dose often 46.1 µM), without a hit: top-dose activity change, negative = inhibition, hits mostly inhibitors | actives 2.3% (n = 330,000); also: potency is read from the fitted curve at half-maximal effect; nearly all actives have a fitted effect of over 55% in size
#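 DMSO vehicle served as the neutral condition. Each well held 2,000 cells given 5-fluorouridine plus compound; after 16 hr at 37 °C/5% CO2, ONE-Glo was added and luciferase measured 30 min later.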
# HT1080 IDH1KD tx: kills HT-1080 cells with IDH1 knockdown | HT-1080 IDH1 knockdown viability, ATP luminescence, 48 h | Potency, µM (top dose mostly 46.1 µM), for the others: top-dose activity, negative = toxicity, most hits filed as cytotoxic | actives 2% (n = 360,000) | AID 686971;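 also: potency is read from the fitted curve at half-maximal effect; 0% = DMSO wells and -100% = cell-free medium wells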
#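 Viability of IDH1-knockdown HT-1080 fibrosarcoma cells was assessed by CellTiter-Glo after 48 h at 37 °C with titrated compound; concentration-effect curves were classified by fit quality and response size.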
# DT40 TDP1 CPT: growth inhibition of DT40 Tdp1-/-;hTDP1 cells with camptothecin (screen for TDP1 inhibitors) | chicken DT40 Tdp1-/-;hTDP1 cells + 20 nM CPT, ATP luminescence, 48 h | Potency, µM (top dose mostly 46.2 µM), for inactives: at the highest dose activity change, negative = growth inhibition, actives largely listed as inhibitors | actives 12% (n = 420,000) | AID 686979; also: potency is read from the fitted curve at half-maximal effect; nearly all actives have a fitted effect of over 55% in size
#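 Chicken DT40 Tdp1-/- cells stably complemented with human TDP1 were seeded at 400 cells/well in medium containing 20 nM camptothecin, exposed to pin-transferred compounds, and grown at 37 °C for at least 48 hr. Viability was read as ATP luminescence.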
# HT1080-NT tox: kills 2HG-producing HT-1080-NT fibrosarcoma cells; HT-1080-NT fibrosarcoma viability, CellTiter-Glo ATP luminescence, 48 h; Potency, µM (titrated, usually from 46.1 µM), without a hit: top-dose activity, negative = less viability, hits mostly cytotoxic; actives 1.6% (n = 360,000); AID 686970;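 also: NT is the 2HG producing partner of a matched IDH1 knockdown line; potency is read from the fitted curve at half-maximal effect; 0% = DMSO-treated cells and -100% = media-only wells without cells; nearly all actives have a fitted effect of over 55% in size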
#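 750 cells/well, RPMI + 5% FBS; 2 h settle, compound pin-transfer, 48 h at 37 degrees C. CellTiter-Glo 10 min RT, luminescence. Normalized to DMSO and media-only wells.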
# Numbers without * were called inactive; ? = inconclusive; . = not tested or not shown; [ ] = remark or other dose. Unless noted, calls follow the shape of the dose curve; as a rule, active = well fitted curve in the direction sought with a large enough effect; inconclusive = small, poorly fitted or top-dose-only effect, or another doubt; inactive = no such curve, though single readings can be large; an effect the other way counts as inactive or inconclusive. Unless noted, % is scaled to controls: 0 for no effect and ±100 for the full control effect.
SMILES,IL1B secr inh,DT40 TDP1 no CPT,ELG1 DNA repair,HT1080 IDH1KD tx,DT40 TDP1 CPT,HT1080-NT tox
CCCCn1c(SCc2ccccc2C#N)nc2c(sc3ccccc32)c1=O,.,?,.,.,-21%,.
COc1c(C(O)CC(C)C)ccc2c1C(=O)OCc1cc(C)cc(O)c1O2 (centres undefined),1,18µM*,?,-15%,?,-4%
COCCCn1c(=O)c2sccc2n(Cc2cccc(F)c2)c1=O,3,-15%,3%,11%,-20%,-1%
Cc1ccc(C(=O)CC(=O)c2ccccc2)cc1,-2,?,?,6%,?,0%
COc1ccc(-c2noc(-c3csc([C@@H]4O[C@H](CO)[C@H](O)[C@H](O)[C@H]4O)n3)n2)cc1OC,14,14%,.,21%,-5%,17%
CCOc1ccc(N2CC(O)=C(c3nc4ccccc4c(=O)[nH]3)C2=N)cc1,13,-20%,9%,4%,-28%,8%
Cc1cccc(C)c1Nc1nnc(SCC(=O)c2ccc(Br)s2)s1,0,16µM*,-13%,-10%,?,-7%
Cc1cccc2c1-c1sc(C(=O)N3CCN(c4cccc(Cl)c4)CC3)cc1CO2,.,-16%,.,.,-15%,.
COCc1c(C(=O)N2CCN(C3CCCC3)CC2)cnn1-c1ncc2c(n1)-c1ccccc1CCC2,.,-28%,.,.,8%[9.04 µM],.
CC1(C(=O)N/N=C/c2ccc([N+](=O)[O-])o2)CC1(Br)Br (centres undefined),-90*,10µM*,0%,?,13µM*,?
C=CCN=C(NC#N)SCC(=O)c1cccc(OC)c1,-57*,-23%,?,?,-19%,-22%
COc1ccc(C(=O)/C=C/C(=O)N(Cc2ccc3c(c2)OCO3)C(C(=O)NC2CCCCC2)c2ccncc2)c(O)c1 (centres undefined),?,23µM*,7.3µM*,?,?,-10%
O=C(N/N=C/c1cccc(O)c1)c1cc(-c2ccccc2)nc2ccccc12,-19,?,?,?,2.3µM*,-26%
CN(C)c1ncc2nc(-c3cccs3)c(=O)n(CCc3ccccc3)c2n1,.,-17%,.,.,-24%,.
COc1ccc(OC)c(CNC(=O)c2cc(-c3ccc(Cl)s3)nc3ccccc23)c1,.,9.2µM*,.,.,15µM*,.
COc1ccc(-c2c(C)c3ccc(O)c(CN4CCCC(C)C4)c3oc2=O)cc1OC (centres undefined),.,-23%,.,.,-17%,.
CC(C)(C)c1ccccc1NC(=O)CN1C(=O)NC(Cc2ccccc2)C1=O (centres undefined),8,-18%,12%,7%,-10%,4%
CCc1ccccc1NC(=O)Cn1nnc2sc3c(c2c1=O)CCC(C(C)(C)C)C3 (centres undefined),.,15µM*,.,.,16µM*,.
CON(C)C(=O)CC1(CN(Cc2ccccc2)C(=O)OC(C)(C)C)CCCCC1,15,18µM*,?,-24%,18µM*,-14%
Cn1c(=O)c(C(=O)COc2ccc(F)cc2Cl)c(N)n(Cc2ccccc2)c1=O,-15,?,23µM*,-4%,?,-22%
Cc1csc(=O)n1CCC(=O)OCC(=O)c1c(N)n(CC(C)C)c(=O)n(C)c1=O,17,15µM*,?,-13%,18µM*,-8%
C=CCOC(=O)C1=C(C)NC(SCC(=O)Nc2nccs2)=C(C#N)C1c1ccc(Cl)cc1 (centres undefined),-6,32µM*,?,?,22µM*,?
Cn1c(SCC(=O)N/N=C/c2ccccn2)nnc1-c1ccccc1,8,1%,1%,7%,4%,0%
CC1CC(C)CN(CCC(=O)Nc2ccc(Br)cc2)C1 (centres undefined),-54*,?,-1%,-4%,?,-6%
CC(C)CC(N)c1csc(NC(=O)c2cc(C(C)(C)C)nn2Cc2ccccc2)n1 (centres undefined),-114*,8.2µM*,.,16µM*,7.3µM*,12µM*
SMILES,IL1B secr inh,DT40 TDP1 no CPT,ELG1 DNA repair,HT1080 IDH1KD tx,DT40 TDP1 CPT,HT1080-NT tox
O=C(NCc1ccccc1Cl)c1ccc(CSCc2cccc(F)c2)o1,.,?,.,.,26µM*,.
O=c1[nH]cnc2c1ncn2[C@@H]1C[C@@H](O)[C@H](CO)O1,3,-27%,?,28%,?,?
O=[N+]([O-])c1ccc(Cl)cc1N/N=C/c1ccncc1,-12,4%,-4%,1%,-8%,0%
COc1ccc(C2CC(c3ccc(C(F)(F)F)cc3)=NN2c2ccc(S(N)(=O)=O)cc2)cc1 (centres undefined),-26,?,1%,?,18µM*,?
CC(=O)Cn1nnc2sc3c(c2c1=O)CCC(C(C)(C)C)C3 (centres undefined),?,?,?,-16%,?,-26%
COC(=O)c1ccc(OCC2NCCc3cc(OC)c(OC)cc32)cc1 (centres undefined),-11,?,-16%,-3%,?,-6%
COc1ccc(N2CC(NC(=O)C3CC3)CC2=O)cc1OC (centres undefined),.,-6%,.,.,9%,.
Nc1nc(Cl)cc(N2CCCC2)n1,-1,1%,?,0%,1%,6%
CCc1ccc(NC(=O)Cn2c(SC)nc3ccccc32)cc1,17,?,-20%,-1%,?,-11%
Cc1ccc(S(=O)(=O)Nc2cc(C)c(O)c(Sc3n[nH]c(C)n3)c2)cc1,-3,?,-8%,?,18µM*,?
O=C(NCc1nc2ccccc2[nH]1)c1ccc(Cl)c(S(=O)(=O)N2CCCC2)c1,45,?,-25%,6%,-27%,5%
O=C(CSC1=NNC(c2ccccn2)S1)Nc1ccccc1 (centres undefined),184,1.8µM*,2%,?,2.1µM*,?
Cc1ccc2c(c1)C(=O)OC(C(=O)Nc1ccccc1C(=O)O)C2 (centres undefined),.,-18%,.,.,-9%,.
COCCc1nn2c(=O)cc(COC(=O)c3ccc(Br)cc3)nc2s1,.,-8%,.,.,-6%,.
O=C(Nc1ccc(CN2CCOCC2)cc1)c1ccc(-c2cccc([N+](=O)[O-])c2)o1,?,16µM*,13µM*,0%,21µM*,-1%
C[C@H]1CN=C(Nc2ccccc2)N1CCC1CCCCC1,0,?,-8%,-2%,18µM*,7%
CC(C)CNC(=O)COC(=O)c1ccc2c(c1)C(=O)N(Cc1ccco1)C2=O,37,1%,0%,13%,11%,-1%
